Test [1] has as its target T1, Serine/threonine-protein kinase TBK1 (Homo sapiens) (UniProt Q9UHD2).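 Further: values are mean inhibition of TBK1, screened as part of the GSK published kinase inhibitor set.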
T1 sequence (whole entry): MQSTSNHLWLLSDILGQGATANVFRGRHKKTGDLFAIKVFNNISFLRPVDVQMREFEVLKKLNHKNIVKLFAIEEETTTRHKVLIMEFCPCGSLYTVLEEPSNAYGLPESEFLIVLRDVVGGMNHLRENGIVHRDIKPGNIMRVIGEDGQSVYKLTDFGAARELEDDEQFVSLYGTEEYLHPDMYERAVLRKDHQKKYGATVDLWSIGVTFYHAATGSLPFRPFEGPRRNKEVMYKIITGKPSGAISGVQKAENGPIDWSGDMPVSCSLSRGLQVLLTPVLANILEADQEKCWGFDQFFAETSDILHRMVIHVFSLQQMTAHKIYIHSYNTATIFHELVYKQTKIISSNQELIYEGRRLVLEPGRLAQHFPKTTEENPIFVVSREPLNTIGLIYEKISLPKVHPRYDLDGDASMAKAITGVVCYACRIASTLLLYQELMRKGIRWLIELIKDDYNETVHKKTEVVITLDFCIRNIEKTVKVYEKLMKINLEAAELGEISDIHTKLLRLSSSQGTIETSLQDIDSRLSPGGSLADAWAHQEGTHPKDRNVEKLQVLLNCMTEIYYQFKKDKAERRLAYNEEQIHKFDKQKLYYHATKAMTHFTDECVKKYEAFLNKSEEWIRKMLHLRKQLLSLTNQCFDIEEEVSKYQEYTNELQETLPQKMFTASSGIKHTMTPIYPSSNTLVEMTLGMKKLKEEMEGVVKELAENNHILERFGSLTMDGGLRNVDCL
The note with it: at 1 µM.

The target in test [2] is T2, Testis-specific serine/threonine-protein kinase 1 (Homo sapiens) (UniProt Q9BXA7).
T2 sequence (whole entry): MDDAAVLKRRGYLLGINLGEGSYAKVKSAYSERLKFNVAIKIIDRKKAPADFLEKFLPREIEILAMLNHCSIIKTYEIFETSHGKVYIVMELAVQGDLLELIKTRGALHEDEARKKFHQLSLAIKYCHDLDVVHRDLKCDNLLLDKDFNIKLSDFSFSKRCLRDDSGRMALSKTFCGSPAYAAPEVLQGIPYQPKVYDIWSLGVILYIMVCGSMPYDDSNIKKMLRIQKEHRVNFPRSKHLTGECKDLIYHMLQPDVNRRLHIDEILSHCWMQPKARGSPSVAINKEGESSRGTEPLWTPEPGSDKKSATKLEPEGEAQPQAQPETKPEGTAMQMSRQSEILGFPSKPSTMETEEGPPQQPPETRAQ
The note with it: at 0.1 µM.

Test [3] has as its target T2, Testis-specific serine/threonine-protein kinase 1 (Homo sapiens). The note with it: at 1 µM.
Test [4] deals with T3, Testis-specific serine/threonine-protein kinase 2 (Homo sapiens) (UniProt Q96PF2).
T3 sequence (whole entry): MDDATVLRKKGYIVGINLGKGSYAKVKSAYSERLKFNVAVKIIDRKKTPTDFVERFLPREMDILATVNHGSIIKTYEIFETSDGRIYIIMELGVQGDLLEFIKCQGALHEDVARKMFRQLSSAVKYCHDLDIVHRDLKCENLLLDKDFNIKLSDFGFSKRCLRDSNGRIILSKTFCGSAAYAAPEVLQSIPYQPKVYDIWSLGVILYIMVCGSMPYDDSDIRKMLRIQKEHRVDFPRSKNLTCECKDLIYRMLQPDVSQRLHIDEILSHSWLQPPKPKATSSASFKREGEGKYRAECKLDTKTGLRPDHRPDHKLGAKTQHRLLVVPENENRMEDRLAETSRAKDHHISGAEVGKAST
The note with it: at 0.1 µM.

In test [5] the target is T3, Testis-specific serine/threonine-protein kinase 2 (Homo sapiens). The note with it: at 1 µM.
Test [6] has as its target Casein kinase I isoform alpha (Homo sapiens) (UniProt P48729). The note with it: at 0.1 µM.
Test [7] has the same target. The note with it: at 1 µM.
For test [8], the target named is Casein kinase I isoform gamma-1 (Homo sapiens) (UniProt Q9HCP0). The note with it: at 0.1 µM.
For test [9] the target is unchanged. The note with it: at 1 µM.
Test [10] concerns the target Casein kinase I isoform gamma-2 (Homo sapiens) (UniProt P78368). The note with it: at 0.1 µM.
Test [11] shares this target. The note with it: at 1 µM.
In test [12] the target is Casein kinase I isoform gamma-3 (Homo sapiens) (UniProt Q9Y6M4). The note with it: at 0.1 µM.
Test [13] shares this target. The note with it: at 1 µM.
Test [14] deals with Cyclin-dependent kinase 1 (Homo sapiens) (UniProt P06493). The note with it: at 0.1 µM.
For test [15] the target is unchanged. The note with it: at 1 µM.
Test [16] deals with Cyclin-dependent kinase 2 (Homo sapiens) (UniProt P24941). The note with it: at 0.1 µM.
For test [17] the target is unchanged. The note with it: at 1 µM.
Test [18] shares this target. The note with it: at 0.1 µM. The source holds these as a separate data set.
Test [19] has the same target. The note with it: at 1 µM. The source holds these as a separate data set.
Test [20] concerns the target CDK3/Cyclin E (Homo sapiens) (UniProt P24864+Q00526). The note with it: at 0.1 µM.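 Further: reported percentages are mean inhibition values.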

By inhibition is commonly meant the relative decrease from the control value, in per cent.

Chain of Cyclin-dependent kinase 1 (Homo sapiens) (P06493 whole entry, looked up): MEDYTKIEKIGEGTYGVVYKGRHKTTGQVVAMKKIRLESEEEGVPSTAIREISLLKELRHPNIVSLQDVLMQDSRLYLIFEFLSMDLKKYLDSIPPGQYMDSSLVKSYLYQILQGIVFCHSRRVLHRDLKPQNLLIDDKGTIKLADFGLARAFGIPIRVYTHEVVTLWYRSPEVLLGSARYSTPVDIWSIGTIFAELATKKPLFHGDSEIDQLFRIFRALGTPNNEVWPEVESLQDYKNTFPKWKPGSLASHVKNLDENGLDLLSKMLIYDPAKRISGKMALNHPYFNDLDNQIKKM
Chain of CDK3/Cyclin E (Homo sapiens) (P24864 whole entry, looked up): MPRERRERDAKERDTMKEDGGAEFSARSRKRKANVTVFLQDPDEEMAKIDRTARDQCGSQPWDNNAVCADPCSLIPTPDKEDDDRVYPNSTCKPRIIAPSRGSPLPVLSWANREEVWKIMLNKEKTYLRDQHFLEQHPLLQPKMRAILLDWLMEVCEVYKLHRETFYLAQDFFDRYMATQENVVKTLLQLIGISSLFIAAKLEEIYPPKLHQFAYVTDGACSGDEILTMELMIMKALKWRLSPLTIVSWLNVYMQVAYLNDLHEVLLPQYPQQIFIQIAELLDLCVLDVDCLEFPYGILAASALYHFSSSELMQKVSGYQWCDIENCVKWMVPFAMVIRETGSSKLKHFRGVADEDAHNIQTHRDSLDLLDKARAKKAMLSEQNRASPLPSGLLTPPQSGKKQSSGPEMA
Chain of CDK3/Cyclin E (Homo sapiens) (Q00526 whole entry, looked up): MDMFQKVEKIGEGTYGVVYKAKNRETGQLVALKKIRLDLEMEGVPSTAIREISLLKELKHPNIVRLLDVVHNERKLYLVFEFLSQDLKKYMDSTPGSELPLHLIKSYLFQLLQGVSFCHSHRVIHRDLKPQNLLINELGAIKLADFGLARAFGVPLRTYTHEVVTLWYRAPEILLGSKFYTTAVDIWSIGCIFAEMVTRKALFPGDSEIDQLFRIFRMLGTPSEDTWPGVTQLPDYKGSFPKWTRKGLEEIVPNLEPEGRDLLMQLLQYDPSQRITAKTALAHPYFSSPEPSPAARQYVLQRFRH
Chain of Casein kinase I isoform gamma-2 (Homo sapiens) (P78368 whole entry, looked up, canonical isoform): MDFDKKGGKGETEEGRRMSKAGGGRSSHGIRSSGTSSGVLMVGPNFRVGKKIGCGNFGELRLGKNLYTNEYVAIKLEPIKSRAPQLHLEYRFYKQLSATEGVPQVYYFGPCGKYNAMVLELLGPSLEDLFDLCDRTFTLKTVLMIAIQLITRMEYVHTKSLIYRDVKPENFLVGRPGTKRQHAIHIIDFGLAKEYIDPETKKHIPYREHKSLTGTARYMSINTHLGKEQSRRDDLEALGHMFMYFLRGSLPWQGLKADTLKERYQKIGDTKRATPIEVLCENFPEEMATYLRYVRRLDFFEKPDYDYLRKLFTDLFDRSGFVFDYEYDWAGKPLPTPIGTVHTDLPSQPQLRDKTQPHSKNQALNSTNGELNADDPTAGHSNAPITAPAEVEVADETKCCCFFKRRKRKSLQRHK
Chain of Casein kinase I isoform gamma-3 (Homo sapiens) (Q9Y6M4 whole entry, looked up, canonical isoform): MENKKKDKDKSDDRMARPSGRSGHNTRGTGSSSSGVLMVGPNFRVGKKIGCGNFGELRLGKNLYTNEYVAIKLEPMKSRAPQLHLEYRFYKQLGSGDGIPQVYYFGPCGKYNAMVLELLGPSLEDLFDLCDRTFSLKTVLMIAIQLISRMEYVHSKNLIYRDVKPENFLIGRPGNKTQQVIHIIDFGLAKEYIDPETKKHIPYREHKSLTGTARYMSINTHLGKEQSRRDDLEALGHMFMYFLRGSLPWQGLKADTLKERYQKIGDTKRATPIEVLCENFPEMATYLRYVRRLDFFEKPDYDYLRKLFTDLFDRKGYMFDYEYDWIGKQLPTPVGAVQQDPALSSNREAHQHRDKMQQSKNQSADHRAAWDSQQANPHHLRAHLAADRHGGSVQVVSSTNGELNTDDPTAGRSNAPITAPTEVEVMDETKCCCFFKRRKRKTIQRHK
Chain of Casein kinase I isoform gamma-1 (Homo sapiens) (Q9HCP0 whole entry, looked up, canonical isoform): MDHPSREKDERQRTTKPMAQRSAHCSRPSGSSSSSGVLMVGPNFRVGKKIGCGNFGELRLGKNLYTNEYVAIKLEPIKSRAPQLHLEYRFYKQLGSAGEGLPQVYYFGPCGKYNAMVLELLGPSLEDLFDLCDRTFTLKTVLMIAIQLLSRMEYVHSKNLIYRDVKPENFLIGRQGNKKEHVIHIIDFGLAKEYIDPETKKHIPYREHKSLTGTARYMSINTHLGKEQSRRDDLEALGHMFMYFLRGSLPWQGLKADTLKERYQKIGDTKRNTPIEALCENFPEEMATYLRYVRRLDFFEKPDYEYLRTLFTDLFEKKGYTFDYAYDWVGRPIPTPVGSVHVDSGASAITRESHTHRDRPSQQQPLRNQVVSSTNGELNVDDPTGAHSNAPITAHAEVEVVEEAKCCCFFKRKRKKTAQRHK
Chain of Casein kinase I isoform alpha (Homo sapiens) (P48729 2-337 limits assumed): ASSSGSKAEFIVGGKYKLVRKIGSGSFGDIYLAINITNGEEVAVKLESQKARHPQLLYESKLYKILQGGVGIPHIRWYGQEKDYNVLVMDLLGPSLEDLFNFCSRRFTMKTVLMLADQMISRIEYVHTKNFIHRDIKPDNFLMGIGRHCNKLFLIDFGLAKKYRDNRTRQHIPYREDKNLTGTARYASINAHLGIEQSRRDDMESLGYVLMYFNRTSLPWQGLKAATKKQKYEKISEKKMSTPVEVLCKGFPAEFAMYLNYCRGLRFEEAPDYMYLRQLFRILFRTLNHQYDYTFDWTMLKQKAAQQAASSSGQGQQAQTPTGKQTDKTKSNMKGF

Consider `OCc1ccc(-c2nc(-c3ccccn3)c(-c3ccc4c(c3)OCO4)[nH]2)cc1`, for which the inhibition in test [1] was 4.95%; in [2] it was 3.19%; in [3], 1.78%; in test [4], 0.7%; in test [5] it was -1.56%; in test [6], 9.48%. In addition, the inhibition in test [7] was 43.3%; in test [8] it was 4.27%; in [9], 5.16%; in test [10], 3.01%; in [11], 4.06%; in test [12], 3.67%. The inhibition in test [13] is 4.78%; in test [14] it was 0.21%; in test [15], 1.4%; in [16], 1.49%; in test [17], -2.92%; in test [18] it was 3.56%. Moreover, the inhibition in test [19] was determined as 4.52%; in test [20], 1.69%.
As to `CS(=O)(=O)Nc1cccc(-c2ccc3c(NC(=O)C4CC4)n[nH]c3c2)c1`, the inhibition in test [1] is 3.56%; in test [2], 1.06%; in [3], 0.45%; in test [4], 0.02%; in test [5] it was -1.13%; in [6], 1.72%. Also, the inhibition in test [7] was 1.75%; in test [8] it was 0.64%; in test [9], 3.47%; in test [10] it was -0.83%; in test [11], 0.91%; in test [12], 0.37%. The inhibition was found to be 1.22% in test [13]; 1.04% in test [14]; 3.4% in test [15]; 1.58% in test [16]; 6.73% in test [17]; 1.31% in [18]. The figures for the inhibition in test [19] and in test [20] were 4.6% and 2.08%, respectively.
For the molecule `NS(=O)(=O)c1ccc(Nc2cc(-c3cccc(O)c3)n[nH]2)cc1`, the inhibition is 6.87% in test [1]; 3.95% in test [2]; 3.25% in test [3]; 1.95% in [4]; 1.79% in test [5]; 3.67% in test [6]. Also, the inhibition was determined as 5.95% in test [7]; 5.15% in test [8]; 6.27% in test [9]; 3.99% in [10]; 5.96% in test [11]; 7.49% in test [12]. For the same molecule, the inhibition is 2.14% in test [13]; 2.03% in test [14]; 12.9% in [15]; 16.7% in test [16]; 78.1% in test [17]; 16.5% in [18]. Also, the inhibition turned out to be 56% in [19] and 5.95% in test [20].
As to `Cc1cc(Cl)cc2c1NC(=O)C2=NNc1ccc(S(N)(=O)=O)cc1`, the inhibition was 1.59% in [1]; 4.21% in test [2]; 4.86% in test [3]; 2.71% in test [4]; 5.17% in test [5]; 1.05% in test [6]. Further, the inhibition in test [7] was 0.59%; in [8], 1.63%; in test [9], 1.59%; in test [10] it was 1.66%; in [11] it was 1.54%; in test [12], -0.43%. The inhibition came out at 0.95% in test [13]; 1.08% in test [14]; 1.91% in test [15]; 1.27% in test [16]; 2.22% in test [17]; 1.42% in [18]. Moreover, the inhibition in [19] came out at 4.71%; in test [20], 3.25%.
Take `ON=C1CCc2cc(-c3nc(C4CCNCC4)[nH]c3-c3ccncc3)ccc21`: the inhibition in test [1] is 1.68%; in [2] it was 0.96%; in test [3], 0.73%; in [4] it was -0.31%; in test [5] it was -0.97%; in test [6], -0.25%. Further, the inhibition in [7] came to 8.55%; in test [8] it was 0.25%; in [9], 1.66%; in [10], 1.32%; in [11], 1.04%; in test [12], 1.01%. For the same molecule, the inhibition is 0.07% in test [13]; 0.23% in [14]; 2.04% in test [15]; 0.63% in test [16]; -0.53% in [17]; 1.2% in test [18]. The results for the inhibition in [19] and in [20] were 2.51% and 2.27%, respectively.
For `COc1cccc(-n2ncc3c(N/N=C/c4ccc(C)cc4)ncnc32)c1`, the inhibition stood at 5.4% in test [1]; 5.91% in [2]; 15.2% in test [3]; 2.36% in test [4]; 3.89% in test [5]; 3% in [6]. Moreover, the inhibition in [7] amounted to 8.69%; in test [8] it was 6.44%; in test [9] it was 11.2%; in [10], 6.88%; in [11], 12%; in [12], 6.01%. In addition, the inhibition came to 8.48% in test [13]; 4.4% in [14]; 8.17% in test [15]; 5.82% in test [16]; 11% in [17]; 2.46% in [18]. Further, the inhibition in [19] is 7.81%; in test [20] it was -3.32%.
Turning to `O=C1Nc2ccccc2/C1=C/Nc1ccc2[nH]c(=O)[nH]c2c1`, the inhibition was 21.2% in [1]; 4.5% in test [2]; 8.92% in test [3]; 3.14% in [4]; 4.56% in [5]; 8.75% in [6]. Also, the inhibition in test [7] stood at 21.8%; in test [8], 4.87%; in [9], 7.45%; in test [10], 3.6%; in [11] it was 7.61%; in test [12] it was 3.84%. For the same molecule, the inhibition in [13] is 7.65%; in test [14], 1.63%; in test [15] it was 8.12%; in test [16], 2.91%; in [17] it was 7.88%; in [18], 3.74%. The inhibition in test [19] stood at 12.8%; in test [20], 5.68%.

For the origin of these results see ChEMBL document CHEMBL1961873, “Compounds: GSK PKIS; Assays: Nanosyn kinase panel” (2012).
